Results from PubChem BioAssay AID651814 (National Center for Advancing Translational Sciences (NCATS), 2012).
Among all 2,100 compounds or so, about 590 (28%) were called active. Inconclusive results (about 42%) are left out. This is one part of the list. Unmarked numbers belong to inactive results. The call rests on the fitted dose curve; in most records, active means well fitted inhibition curve with a large enough effect; inconclusive means small, poorly fitted or top-dose-only effect; inactive means flat fitted curve, though single readings scatter.

Each molecule was assayed against DNA dC->dU-editing enzyme APOBEC-3F (Homo sapiens) (UniProt Q8IUX4) (assay: qHTS for inhibitors of Vif-A3F interactions: Cherry picks). Settings: HeLa A3F-eYFP + Vif (tagged APOBEC3F with the HIV-1 protein that degrades it), eYFP fluorescence, 24 h.
Summary of the method: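 HeLa cells stably expressing A3F-eYFP plus Vif, cultured overnight, then exposed to compounds at several concentrations for 24 h at 37 deg C. Reduced Vif-driven degradation read as rising eYFP fluorescence (488 nm ex/500-530 nm em) by laser-scanning cytometry; MG132 as positive control.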
Further: nearly all actives have a fitted effect of over 70% in size.
Potency means the concentration at half of the fitted maximal effect.
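Wherever max response is given: % of control where 0% means no effect; active compounds raise eYFP fluorescence by blocking Vif-driven A3F loss.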

DNA dC->dU-editing enzyme APOBEC-3F (Homo sapiens), sequence (Q8IUX4 whole entry, looked up): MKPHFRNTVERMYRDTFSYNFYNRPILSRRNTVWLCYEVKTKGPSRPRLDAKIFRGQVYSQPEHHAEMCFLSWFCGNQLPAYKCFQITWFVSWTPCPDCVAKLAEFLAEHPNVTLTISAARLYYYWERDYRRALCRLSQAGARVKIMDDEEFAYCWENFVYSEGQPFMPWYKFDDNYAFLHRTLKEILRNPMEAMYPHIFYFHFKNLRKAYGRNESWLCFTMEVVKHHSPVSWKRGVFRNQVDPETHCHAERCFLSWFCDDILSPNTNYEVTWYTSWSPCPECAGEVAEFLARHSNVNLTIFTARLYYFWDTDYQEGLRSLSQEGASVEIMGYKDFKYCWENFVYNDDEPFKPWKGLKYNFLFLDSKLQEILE

Row | SMILES | max response [%] | Potency
1 | CCNc1ccc(Br)cc(C(=O)/C=C/c2ccc3c(c2)OCO3)c1=O | – | 18.4 µM (active)
2 | O=[N+]([O-])c1ccc(N/N=C/c2sc(N3CCOCC3)nc2-c2ccccc2)c(S(=O)(=O)Nc2ccccc2Cl)c1 | – | 9.2 µM (active)
3 | CC[n+]1ccccc1/C=C1\Sc2ccc(C)cc2N1C | – | 23.1 µM (active)
4 | COc1cc(C2C(C#N)=C(N)Oc3cc(O)ccc32)cc2c1OCO2 (stereo not drawn) | -28.2 | –
5 | Nc1c(C(=O)N/N=C/c2ccc(F)cc2)oc2nc(-c3ccccc3)cc(-c3ccco3)c12 | – | 7.9 µM (active)
6 | COc1ccc(S(=O)(=O)N2CCN(C(=O)c3ccc([N+](=O)[O-])o3)CC2)cc1 | -3.97 | –
7 | C=C1C(=O)O[C@H]2C1CC[C@@](C)(O)C13C=CC(C)(C21)C1(C3)C(=O)O[C@@H]2C3C(C)=CCC3[C@](C)(O)C[C@H](OC(C)=O)C21 (stereo partly drawn) | -25.3 | –
8 | COc1ccccc1-c1cc(NC=O)c2ncc(-c3ccc(S(C)(=O)=O)cc3)n2c1 | – | 7.04 µM (active)
9 | CCn1c(SCC(=O)N/N=C/c2ccc(C)s2)nc2ccccc21 | -29.4 | –
10 | C=CCSc1nc2sc3c(c2c(=O)n1CC)CCC3 | -3.63 | –
11 | CC(=O)c1cccc(NC(=O)C2CCCN(S(=O)(=O)c3cccc4nonc34)C2)c1 (stereo not drawn) | -0.245 | –
12 | CC(C)OC(=O)c1c2c(n3ccccc13)C(=O)c1ccccc1C2=O | – | 4.61 µM (active)
13 | CNC(=S)N/N=C(\C)c1ccc(Cl)s1 | -3.1 | –
14 | COc1ccc(NC(=O)c2oc3ccc(S(=O)(=O)N4CCOCC4)cc3c2C)cc1 | -0.455 | –
15 | Cc1ccc(NC(=S)N=Nc2c(O)n(C)c3ccc(S(=O)(=O)N4CCOCC4)cc23)cc1 | 3.82 | –
16 | CC(C)CC[n+]1ccccc1/C=C/c1ccc(N(C)C)cc1 | – | 20.6 µM (active)
17 | O=C1c2ccccc2C(=O)c2c(/C=C/N3CCCCC3)ccnc21 | – | 20.6 µM (active)
18 | CCCSc1nnc(N2C(=O)C(O)=C(C(=O)c3ccco3)C2c2ccccc2F)s1 (stereo not drawn) | -6.1 | –
19 | Cc1ccc(CNC(=O)c2cccc3c2C(=O)c2ccc(N4CCC(C)CC4)cc2S3(=O)=O)cc1 | – | 16.4 µM (active)
20 | CC1C/C(=C/c2cccs2)C(=O)/C(=C/c2cccs2)C1 (stereo not drawn) | -0.33 | –
21 | CS(=O)(=O)Nc1cccc(C2=NN(S(C)(=O)=O)C(c3ccc4c(c3)OCO4)C2)c1 (stereo not drawn) | -28.5 | –
22 | Nc1c(C(=O)Nc2nc3ccccc3s2)sc2nc(-c3cccs3)ccc12 | – | 20.6 µM (active)
23 | COc1ccccc1-c1c(C#N)c(N)nc2c1CCc1ccccc1-2 | -14.7 | –
24 | CCc1ccc(C(=O)NC(=S)Nc2ccc(N3CCOCC3)cc2)cc1 | -0.0784 | –

Row | SMILES | max response [%] | Potency
25 | Cc1ccc(NC(=S)N/N=C2\CCCCC2C)cc1 (stereo not drawn) | 0.346 | –
26 | O=C(N/N=C/c1ccc2c(c1)OCO2)c1ccc2c(c1)OCCO2 | -24.9 | –
27 | N#CC1=C(N)Oc2cc(N)ccc2C1c1ccc(F)cc1F (stereo not drawn) | – | 18.4 µM (active)
28 | O=c1[nH]cnc2n[nH]nc12 | – | 2.31 µM (active)
29 | Nc1c(C(=O)C2CC2)sc2nc(-c3cccs3)cc(C(F)(F)F)c12 | – | 1.64 µM (active)
30 | COc1cc(/C=C2\SC(=S)N(NC(=O)c3ccccc3O)C2=O)ccc1O | -22.7 | –
31 | O=[N+]([O-])c1ccc(N/N=C/c2c[nH]c3ccccc23)c(S(=O)(=O)Nc2ccc(Cl)cc2)c1 | – | 18.4 µM (active)
32 | COc1ccc(-c2cnc3c(NC=O)cc(-c4cc(OC)c(OC)c(OC)c4)cn23)cc1OC | – | 15.8 µM (active)
33 | CCOC(=O)c1sc2cc([N+](=O)[O-])cc(SCC(C)C)c2c1N | – | 2.06 µM (active)
34 | CN(C)c1ccc(Nc2nc3ccccc3n3nnnc23)cc1 | -2.05 | –
35 | S=C(NCc1ccco1)Nc1ccc(Cl)cn1 | -0.0392 | –
36 | C/C(=N/NC(N)=S)c1ccc(Br)s1 | 1.12 | –
37 | Cc1cc(NC(=O)/C(C#N)=C/c2ccc(-c3ccc(SC(F)F)cc3)o2)n(-c2ccccc2)n1 | – | 3.66 µM (active)
38 | O=C(/C=C/c1ccncc1)c1cc(Cl)ccc1O | 3.83 | –
39 | C=CCN=c1scc(-c2ccc(F)cc2)n1/N=C/c1ccccn1 | 5.22 | –
40 | COc1cc(/C=C2\C(=N)N3N=CSC3=NC2=O)cc(Br)c1OC(=O)c1ccco1 | 5.77 | –
41 | CCN(CC)c1ccc2cc(-c3nc(-c4ccccc4)no3)c(=O)oc2c1 | – | 3.66 µM (active)
42 | COc1cccc(/C(O)=C/c2nc3ccc(C(=O)NCCc4ccc(Cl)cc4)cc3[nH]c2=O)c1 | – | 8.2 µM (active)
43 | COc1ccc(NC(=O)C2Cc3c(-c4cccc(C(C)=O)c4)ccnc3O2)cn1 (stereo not drawn) | -25.1 | –
44 | C=C(C)CNC(=S)NNC(=O)c1ccco1 | 4.89 | –
45 | O=S(=O)(Nc1nc2n(n1)C(c1ccccc1)C=C(c1ccc(Cl)cc1)N2)c1ccccc1 (stereo not drawn) | -9.71 | –
46 | Cc1ccc2c(c1)Sc1c(ccc3ccccc13)N2 | – | 16.4 µM (active)
47 | COc1cccc(N=C2NC(=O)/C(=C/c3cc([N+](=O)[O-])ccc3O)S2)c1 | -16.1 | –
48 | O=S(=O)(Nc1nc2ccccc2nc1N1CCN(c2ccccc2)CC1)c1ccc(F)cc1 | -24.2 | –

Row | SMILES | max response [%] | Potency
49 | Cc1cccn2c(=O)c3cc(C#N)c(=NC(=O)c4cccs4)n(CCCOC(C)C)c3nc12 | -23.5 | –
50 | Cc1ccc(-c2cc(C(=O)N/N=C/C(Br)=C/c3ccccc3)n[nH]2)o1 | -23.7 | –
51 | Cc1cc(C)c2cc3c(N)c(C(=O)Nc4c(C)[nH]c(=O)[nH]c4=O)sc3nc2c1 | – | 13 µM (active)
52 | CC(C)c1ccc(NC(=O)Nc2cnccn2)cc1 | -23.5 | –
53 | Cc1cccc2cc3c(N)c(C(=O)N4CCCc5ccccc54)sc3nc12 | – | 9.2 µM (active)
54 | N#Cc1cccn1-c1nccc(-c2cccs2)n1 | – | 12.5 µM (active)
55 | C=CCSc1nnc(C)c(/C=C/Nc2ccc(Cl)cc2)n1 | – | 20.6 µM (active)
56 | CCN1CCc2c(sc(NC(=O)c3ccc(S(=O)(=O)N(CC)c4ccccc4)cc3)c2C(N)=O)C1 | – | 9.94 µM (active)
57 | CCn1c(/C=C/c2ccc([N+](=O)[O-])o2)nc2ccccc2c1=O | – | 3.26 µM (active)
58 | CC1=CC(C)(C)NC(=S)N1c1ccc2ccccc2c1 | 1.72 | –
59 | COc1ccc(NC(=O)/C(C#N)=C\C=C\c2ccco2)cc1 | -29.2 | –
60 | N#C/C(=C\c1ccc([N+](=O)[O-])o1)c1nc2ccccc2[nH]1 | – | 5.17 µM (active)
61 | COc1ccc(C(=O)Nc2cccc(/C=C/c3nc4ccccc4c(=O)[nH]3)c2)cc1 | – | 12.5 µM (active)
62 | Cc1cccc2cc(C#N)c(SCC(=O)N3CC(=O)Nc4ccccc43)nc12 | – | 4.44 µM (active)
63 | CN(C)c1ccc(/C=C/c2ccnc3ccc(I)cc23)cc1 | – | 8.2 µM (active)
64 | Nc1c(C(=O)Nc2nccs2)sc2nc(-c3cccs3)cc(C(F)(F)F)c12 | – | 8.86 µM (active)
65 | CCc1nnc(NC(=O)CSc2nnc(-c3ccccc3O)n2-c2ccc(C)cc2C)s1 | -23.9 | –
66 | N#C/C(=C/c1ccc2c(c1)OCO2)C(=O)Nc1ccc(O)cc1 | -28.5 | –
67 | O=C1c2ccccc2-c2onc3c(N4CCN(C5CCCCC5)CC4)cc(NCCO)c1c23 | – | 3.66 µM (active)
68 | COc1ccc(-n2c(O)c(/C=N/NS(=O)(=O)c3ccc(C)c([N+](=O)[O-])c3)c3ccccc3c2=O)cc1OC | – | 14.6 µM (active)
69 | CCN(Cc1ccccc1)c1ccc(/C=C(\C#N)c2ccccn2)cc1 | -7.46 | –
70 | N#CC1=C(N)Oc2ccc3ccc(O)cc3c2C1c1ccsc1 (stereo not drawn) | -15.9 | –
71 | CSc1cccc(NC(=O)c2cc3c(COC(C)=O)cnc(C)c3oc2=O)c1 | -5.04 | –
72 | CN(C)c1ccc(/C=C/c2cc(/C=C/c3ccc(N(C)C)cc3)c3ccccc3n2)cc1 | – | 7.31 µM (active)

Row | SMILES | max response [%] | Potency
73 | COC(=O)c1c(-c2cccnc2)csc1NC(=O)c1ccc2c(c1)OCO2 | -11.9 | –
74 | Cc1ccc(S(=O)(=O)c2cc3ccccc3oc2=Nc2ccc3c(c2)OCO3)cc1 | -1.94 | –
75 | CN1/C(=C\C=C2/SC(=S)NC2=O)C(C)(C)c2ccccc21 | – | 4.44 µM (active)
76 | NN=C1c2ccccc2C(=O)C1C(=O)C(c1ccccc1)c1ccccc1 (stereo not drawn) | – | 7.9 µM (active)
77 | CC(=O)Nc1ccc(S(=O)(=O)Nc2nc3ccccc3nc2Sc2nncn2C)cc1 | -12.8 | –
78 | COc1ccc2oc(=Nc3ccccc3)c(-c3nc4ccccc4[nH]3)cc2c1 | -13 | –
79 | Fc1cccc(F)c1/C=N/NC(=S)Nc1cccnc1 | -0.429 | –
80 | Cc1ccc(SC2=C(Sc3ccc(C)cc3)C(=O)c3ccccc3C2=O)cc1 | – | 20.6 µM (active)
81 | COC(=O)c1cnc(Nc2cc(C)ccc2OC)c2ccccc12 | -22 | –
82 | CCS(=O)(=O)c1nn2c(N)c(/C=C3/C=CC(=O)C(OC)=C3)c(=O)nc2s1 | 11 | –
83 | N#C/C(=C\c1ccccc1[N+](=O)[O-])C(=O)NCc1ccccc1 | -6.74 | –
84 | O=C(Nc1ncc(Cc2ccc(SC(F)F)cc2)s1)c1ccccc1 | -6.02 | –
85 | COc1ccc(C(=O)C(C)[n+]2ccc(C)c3ccccc32)cc1[N+](=O)[O-] (stereo not drawn) | 1.15 | –
86 | CCC(=O)Nc1ccccc1-c1nc2ccccc2n(C(C)C(=O)Nc2ccc(OC)cc2)c1=O (stereo not drawn) | – | 11.6 µM (active)
87 | Cc1ccc(N=Cc2c(O)n(-c3nccs3)c(=O)c3ccccc23)c(C)c1 | -4.13 | –
88 | COc1cc(/C=C/C(C)=NNc2ccccc2)ccc1O | -28.1 | –
89 | COc1ccc(C)cc1NCc1cc(=O)oc2cc(-c3ccccc3)c(O)cc12 | -18.7 | –
90 | COc1cc(/C=C2\SC(=S)N(Nc3ncc(C(F)(F)F)cc3Cl)C2=O)ccc1O | – | 18.4 µM (active)
91 | Cc1cc2nc3s/c(=C/c4ccc(-c5ccccc5C(=O)O)o4)c(=O)n3c2cc1C | – | 20.6 µM (active)
92 | CC(C)n1cnc2c(NCc3ccccc3)cc(N[C@H](C)CO)cc21 | – | 12.5 µM (active)
93 | Cc1ccc(-n2c(O)c(/C=C3/C(c4ccccc4)=Nc4ccccc43)c(=O)[nH]c2=O)cc1 | -12.3 | –
